# Reference: paper PMC5540273 (PLoS ONE, 2017)
# Key:
# Conditions in all cases: concentration: 1 μM, replicates: in singlicate; n = 1
# DYRK1B = system: DYRK1B
# DYRK2 = system: DYRK2
# EGFR = system: EGFR
# EIF2AK1 = system: EIF2AK1
# EPHA1 = system: EPHA1
# EPHA2 = system: EPHA2
# EPHA3 = system: EPHA3
# EPHA4 = system: EPHA4
# EPHA5 = system: EPHA5
# EPHA6 = system: EPHA6
# EPHA7 = system: EPHA7
# EPHA8 = system: EPHA8
# EPHB1 = system: EPHB1
# EPHB2 = system: EPHB2
# EPHB3 = system: EPHB3
# EPHB4 = system: EPHB4
# EPHB6 = system: EPHB6
# ERBB2 = system: ERBB2
# ERBB3 = system: ERBB3
# ERBB4 = system: ERBB4
# 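Also: KINOMEscan kinase panel screen.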
Structure (SMILES),%Inh (DYRK1B) [%],%Inh (DYRK2) [%],%Inh (EGFR) [%],%Inh (EIF2AK1) [%],%Inh (EPHA1) [%],%Inh (EPHA2) [%],%Inh (EPHA3) [%],%Inh (EPHA4) [%],%Inh (EPHA5) [%],%Inh (EPHA6) [%],%Inh (EPHA7) [%],%Inh (EPHA8) [%],%Inh (EPHB1) [%],%Inh (EPHB2) [%],%Inh (EPHB3) [%],%Inh (EPHB4) [%],%Inh (EPHB6) [%],%Inh (ERBB2) [%],%Inh (ERBB3) [%],%Inh (ERBB4) [%]
CC(C)(C)c1ccc2nccc(Nc3cccc(O)c3)c2c1 [GW856795],48,51,63,0,74,18,21,18,37,18,0,56,22,17,57,37,3,88,44,37
O=C(Nc1cccc(Oc2ccc3nc(NC(=O)C4CC4)cn3n2)c1)c1ccccc1C(F)(F)F,12,0,82,0,35,29,3,28,0,16,0,29,6,19,7,10,31,25,52,20
Nc1ncc(-c2cccnc2)c2scc(-c3ccc4c(c3)CCN4C(=O)Cc3ccccc3)c12 [GSK683281],27,24,16,25,13,8,0,7,0,11,19,26,21,9,12,2,98.1,1,0,2
CCCCc1nn2ncccc2c1-c1ccnc(Nc2ccc(N3CCN(C)CC3)cc2)n1 [GW684941],20,3,81,0,88,42,9,29,0,40,0,73,65,26,18,62,97.7,69,72,66
Nc1n[nH]c2cnc(-c3ccccc3)cc12 [SB-642124],75,88,38,4,26,16,0,12,0,6,65,51,19,40,16,18,0,0,0,24
Cc1ccc(C)c(NC(=O)NC2CCN(c3ccnc(Nc4ccc(F)cc4)n3)C2)c1 (stereo not drawn) [GSK1379720],0,8,0,0,18,0,0,0,0,0,0,0,0,16,8,6,24,43,11,47
C[C@@H](Oc1cc(-n2cnc3cc(-c4ccnc(NCCS(C)(=O)=O)c4)ccc32)sc1C(N)=O)c1ccccc1Cl [GSK907232],0,15,35,1,9,16,0,10,0,23,6,23,19,0,10,3,60,0,0,0
CN(c1ccc(NC(=O)Nc2cc(C(F)(F)F)ccc2F)cc1)c1ccnc(Nc2ccc(S(N)(=O)=O)cc2)n1 [GW809893],10,14,4,10,97.4,96.1,78,96.9,97.5,98.5,97.9,99.9,97.5,95.7,50,95,98.8,0,35,0
CSc1cccc2c(-c3ccncn3)c(-c3ccc(F)cc3)nn12 [GW514786],0,12,70,0,18,7,0,0,0,0,9,26,15,0,4,2,20,34,13,0
CNC(=O)c1ccccc1Nc1nc(Nc2ccc(N3CCOCC3)cc2)ncc1Cl.Cl [GSK1576028],100,99.1,98.8,0,90.8,53,76,29,0,65,88,40,71,23,2,46,95.2,79,0,93.4
O=C(O)C(F)(F)F.O=C(O)C(F)(F)F.O=c1[nH]ccc2nc(N[C@@H]3CCCNC3)nc(Nc3ccc(S(=O)(=O)N4CCOCC4)cc3)c12 [GSK2177277],0,59,45,21,25,28,98.9,57,32,62,58,39,31,0,15,21,30,2,45,12
COc1ccc(Nc2nccc(NCCNC(=O)c3cc4ccccc4s3)n2)cc1 [GSK1379896],0,5,19,0,0,8,0,0,0,0,0,3,16,0,5,0,0,4,0,0
Oc1cc(Nc2ccnc3cc(I)ccc23)ccc1F [GW552771],0,8,32,0,94.8,34,48,29,0,29,0,49,39,14,4,45,24,22,0,36
Cc1ccc(C(=O)N2CC[C@@H](O)C2)cc1-n1c(C)cc(OCc2ccc(F)cc2F)c(Br)c1=O,0,0,0,0,78,76,42,0,0,0,0,85,84,8,0,0,92,36,0,35
Cc1ccc(F)c(C(=O)Nc2cccc(-c3nn4ccccc4c3-c3ccnc(Nc4cccc(F)c4)n3)c2)c1F [GSK361061],0,5,99.1,9,32,26,25,20,1,32,41,53,40,0,9,10,94.3,88,25,96.4
O=C(Nc1ccccc1F)NC1CCN(c2ccnc(Nc3ccc(F)cc3)n2)CC1 [GSK1379800],12,0,47,0,0,0,0,5,0,5,0,0,17,0,11,8,18,33,3,32
O=C(Nc1cccc(-c2nn3ccccc3c2-c2ccnc(Nc3cccc(C(F)(F)F)c3)n2)c1)c1c(F)cccc1F [GSK292658],1,3,98.2,0,5,8,0,5,0,7,0,0,2,0,5,0,25,80,0,90
Cl.NC(=O)c1cccc(Nc2nccc(Nc3ccc(Oc4c(Cl)cccc4Cl)c(Cl)c3)n2)c1 [GW659009],0,6,99.5,13,0,0,0,0,0,0,0,6,93.5,0,0,0,32,92.5,93.3,93.9
CN1CCN(CCCNc2nccc(-c3c(-c4ccc(F)cc4)nn4cc(C(F)(F)F)ccc34)n2)CC1 [GW621581],0,4,23,0,42,0,0,1,0,8,0,15,13,0,0,9,26,0,0,0
COc1cccc(NC(=O)NC2CCN(c3ccnc(Nc4cc(OC)c(OC)c(OC)c4)n3)C2)c1 (stereo not drawn) [GSK1379763],15,4,12,0,6,0,0,0,0,0,6,4,11,8,0,7,94.3,0,0,30

Structure (SMILES),%Inh (DYRK1B) [%],%Inh (DYRK2) [%],%Inh (EGFR) [%],%Inh (EIF2AK1) [%],%Inh (EPHA1) [%],%Inh (EPHA2) [%],%Inh (EPHA3) [%],%Inh (EPHA4) [%],%Inh (EPHA5) [%],%Inh (EPHA6) [%],%Inh (EPHA7) [%],%Inh (EPHA8) [%],%Inh (EPHB1) [%],%Inh (EPHB2) [%],%Inh (EPHB3) [%],%Inh (EPHB4) [%],%Inh (EPHB6) [%],%Inh (ERBB2) [%],%Inh (ERBB3) [%],%Inh (ERBB4) [%]
O=C(Nc1cccc(-c2nn3ccccc3c2-c2ccnc(Nc3cccc(F)c3)n2)c1)c1c(F)ccc(F)c1Cl [GSK357952],0,11,100,39,5,0,0,25,0,15,11,19,6,0,4,8,48,82,0,76
Cc1occc1-c1ncc(OC[C@@H](N)Cc2c[nH]c3ccccc23)cc1-c1ccc2[nH]nc(C)c2c1.O=C(O)C(F)(F)F [GSK682037],0,26,94.3,0,0,9,29,0,0,49,6,39,10,0,17,14,0,81,0,47
COc1cc(Nc2nccc(-c3c(-c4cccc(NC(=O)c5c(F)cccc5F)c4)nn4ncccc34)n2)cc(OC)c1OC [GSK327238],33,16,100,0,86,71,42,65,0,49,9,56,35,93,0,15,97.4,98.6,96,99.4
COC(=O)Nc1nc2cc(Oc3ccc(NC(=O)Nc4cc(C(F)(F)F)ccc4F)cn3)ccc2[nH]1.Cl.Cl [GW681170],12,0,12,5,64,92.3,47,81,43,91,82,98.2,63,78,12,55,86,22,2,2
CC(=O)Nc1nc2cnc(Nc3cc(NC(=O)c4cccc(C5(C#N)CC5)c4Cl)ccc3C)nc2s1,67,8,0,0,70,79,50,59,3,56,0,55,10,50,10,34,64,14,7,4
O=C(NC1CCN(c2ccnc(Nc3ccc(F)cc3)n2)C1)c1cc2ccccc2s1 (stereo not drawn) [GSK1379716],14,0,22,0,9,17,0,16,2,10,7,14,9,18,17,15,0,42,22,28
Clc1ccc(-c2nn3ncccc3c2-c2ccnc(Nc3ccc4c(c3)OCCO4)n2)cc1 [GW829116],0,0,84,0,0,0,0,12,19,34,35,3,18,13,7,0,65,32,8,84
Cl.Cl.NCC(NC(=O)c1cc(-c2ccccc2)c(-c2ccnc3[nH]ccc23)s1)c1ccccc1 (stereo not drawn) [GSK1321561],100,25,84,0,26,21,38,2,6,34,11,50,16,0,7,19,2,58,0,49
Fc1ccc(-c2ncn(C3CCNCC3)c2-c2ccnc(Oc3ccc(-c4ccccc4)cc3)n2)cc1 [SB-245391],25,36,3,12,19,0,0,19,9,17,3,8,10,6,16,17,15,62,33,6
Cn1cc(-c2[nH]c3cc(NC(=O)[C@H](N)C4CCCCC4)cc4c3c2C=NNC4=O)cn1,0,92.3,81,0,25,1,56,11,12,14,4,10,15,0,1,0,92.4,64,77,36
Cn1cc(-c2ccc3c(c2)CCN3C(=O)Cc2cccc(F)c2)c2c(N)ncnc21 [GSK2603358],1,4,35,87,16,0,0,7,0,15,7,11,0,0,13,16,98.7,40,0,12
COc1cc(Nc2nccc(N3CCC(NC(=O)c4cc5ccccc5s4)C3)n2)cc(OC)c1OC (stereo not drawn) [GSK1379760],33,19,45,0,3,9,0,7,0,5,4,17,6,26,5,15,61,6,12,0
C[C@@H]1CC[C@@H](C(=O)Nc2ccccc2)CN1c1cc(-c2ccc3c(N)n[nH]c3c2)nc(N)n1 [GSK2286062],0,3,43,0,1,17,2,0,0,0,0,4,5,0,0,10,14,44,0,0
Nc1ncnc2c1nc(-c1ccccc1)n2-c1ccccc1 [SKF-97293],6,25,7,20,22,0,0,30,13,28,0,7,15,0,29,10,16,14,43,0
COc1cccc(C2=C(Nc3ccc(Cl)c(C(=O)O)c3)C(=O)NC2=O)c1 [SB-390769],100,100,24,99.6,1,10,0,0,0,2,0,15,0,23,10,10,100,28,5,0
CC(=O)N1CCN(c2ccc(Nc3nccc(-c4sc(C(C)C)nc4-c4cccc(NS(=O)(=O)c5cccc(Cl)c5)c4)n3)cn2)CC1 [GSK1660437],0,11,86,19,71,3,0,0,99.6,32,0,29,21,0,0,0,97.7,82,92,40
CCS(=O)(=O)c1ccc(OC)c(Nc2nccc(-c3c(-c4cccc(NC(=O)c5c(F)cccc5F)c4)nn4ncccc34)n2)c1 [GSK326180],0,16,99.3,0,23,0,12,100,0,100,5,24,15,12,100,12,16,99.3,0,100
O=c1[nH]cc(-c2ccc(N3CCOCC3)cc2)c2sc(-c3cn[nH]c3)cc12 [GSK2276055],100,89,18,0,0,0,30,0,0,0,9,12,6,0,0,2,31,3,0,24
COc1cc(Nc2nccc(-c3c(-c4cccc(NC(=O)c5c(F)cccc5F)c4)nn4ccccc34)n2)cc(OC)c1OC [GSK323521],0,0,38,39,12,16,0,0,21,3,15,20,14,9,1,8,71,6,0,12
